Each structure is given as a SMILES string. Values joined by “and” are separate entries in the source; they are usually repeats but may differ in a detail not shown here. Equal entries are not always repeated. Inconclusive results are not listed. Active and inactive are the calls of the source. Unless noted, calls follow the shape of the full dose curve.

Experimental findings from PubChem BioAssay (NCATS) are described below.

The target of test [1] is Bile acid receptor (Homo sapiens) (UniProt Q96RI1). As to the kind of experiment: qHTS assay for small molecule antagonists of farnesoid X receptor signaling (AID 588526). Also: % is scaled to controls: 0 for no effect and ±100 for the full control effect. Summed up:
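Concentration-response titrations were fitted to the Hill equation for half-maximal inhibition and maximal response, with data normalised to 50 uM chenodeoxycholic acid and DMSO control wells. Cells: FXR-UAS-bla HEK293T, dialyzed FBS.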
(In qHTS, concentration-response curves come from the screen itself.)

The target of test [2] is Glucocorticoid receptor (Homo sapiens) (UniProt P04150). Nature of the test: qHTS assay for small molecule agonists of glucocorticoid receptor signaling (AID 588532; active = well fitted curve in the direction sought with a large enough effect in the signal ratio, with a control signal flat; the % refers to the signal ratio;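 also: 100% = dexamethasone at 0.1 µM and 0% = DMSO only wells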). The note with it: HeLa MMTV-bla, beta-lactamase ratio, agonist, 18 h; stronger effect = higher value; percent of dexamethasone control, DMSO zero. The procedure, abridged:
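Titration series, up to 92 uM, applied to GRE-bla HeLa cells for 18 h at 37 C. Detection by CCF4 FRET substrate after 2 h at RT.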

The target is the same in test [3]. As to the kind of experiment: qHTS assay for small molecule antagonists of glucocorticoid receptor signaling (AID 588533; active = well fitted inhibition curve with a large enough effect in the signal ratio, with a control signal flat, not every such curve was filed as active; the % refers to the signal ratio;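 also: cells stimulated with 2 nM dexamethasone as agonist; % is scaled to controls: 0 for no effect and ±100 for the full control effect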). Summed up: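 Antagonist-mode qHTS: compound titrations added to GRE-bla HeLa cells, then dexamethasone 2 nM final; 18 h, 37 C. CCF4 FRET fluorescence normalized to dexamethasone and DMSO; IC50 from Hill fit.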
The nature of test [4]: qHTS assay for small molecule antagonists of peroxisome proliferator-activated receptor delta signaling (AID 588535; active = well fitted inhibition curve with a large enough effect in the signal ratio, with a control signal flat, not every such curve was filed as active; the % refers to the signal ratio;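 as to max response: cells co-treated with a PPAR-delta agonist as stimulator during compound exposure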). The note with it: HEK293T PPARd-UAS-bla, beta-lactamase FRET ratio, 18 h; 460 nm channel. The procedure, abridged:
(§1)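 Compounds tested in titration on PPAR-delta-UAS-bla HEK293T cells grown in charcoal/dextran-stripped serum (2%); beta-lactamase activity read via CCF4 emission at 460 and 530 nm.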

Test [5] addresses Peroxisome proliferator-activated receptor gamma (Homo sapiens) (UniProt P37231). Nature of the test: qHTS assay for small molecule agonists of peroxisome proliferator-activated receptor gamma signaling (AID 588536; active = well fitted curve in the direction sought with a large enough effect in the signal ratio, with a control signal flat, not every such curve was filed as active; the % refers to the signal ratio;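 also: 0% = DMSO basal wells and 100% = rosiglitazone at 2 µM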). The procedure, abridged: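 Beta-lactamase reporter read-out: CCF4 fluorescence (ex 405, em 460/530 nm) after 2 h at RT. HEK293 GeneBLAzer cells were treated for 16 h at 37 C. Hill fits gave EC50 and efficacy versus 2 uM rosiglitazone (100%) and DMSO (0%).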

For test [6] the target is unchanged. Nature of the test: qHTS assay for small molecule antagonists of peroxisome proliferator-activated receptor gamma signaling (AID 588537; active = well fitted inhibition curve with a large enough effect in the signal ratio, with a control signal flat, not every such curve was filed as active; the % refers to the signal ratio;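 also: reporter cells co-stimulated with 50 nM rosiglitazone agonist during compound treatment; % of control where 0% means no effect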). Summed up: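 HEK293 cells, PPAR-gamma-UAS-bla, 3000/well. Pre-incubation 6-6.5 h, 37 C. Compound titration with rosiglitazone 50 nM final, 16 h. CCF4 dye, 2 h RT, dual-emission fluorescence.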
Test [7] concerns the target Vitamin D3 receptor (Homo sapiens) (UniProt P11473). Nature of the test: qHTS assay for small molecule antagonists of vitamin D receptor signaling (AID 588541).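 Also: receptor activated by calcitriol during compound treatment; series mostly up to about 77 µM; % is scaled to controls: 0 for no effect and ±100 for the full control effect.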 The procedure, abridged: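 VDR-UAS-bla HEK293T cells (2000/well, 2% charcoal-stripped FBS) were treated with titrated compounds plus 1-alpha,25-dihydroxyvitamin D3 (50 nM or 3 nM final) for 16 h at 37 C. CCF4 beta-lactamase fluorescence was read; Hill fits gave IC50.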

The target is the same in test [8]. As to the kind of experiment: qHTS assay for small molecule agonists of vitamin D receptor signaling (AID 588543).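 Also: 0% = DMSO basal and 100% = reference agonist control.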 Summed up: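 GeneBLAzer VDR-UAS-bla HEK293T cells in 2% charcoal-stripped FBS medium were dosed with compound titrations for 16 h at 37 °C; CCF4 β-lactamase readout (405 nm ex, 460/530 nm em). EC50 and efficacy from Hill fits, normalized to 50 nM calcitriol (100%) and DMSO (0%).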

Test [9] can be described thus: qHTS assay for small molecule agonists of retinoid X receptor alpha signaling (AID 588544).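 As to activation: 0% = DMSO basal wells and 100% = reference agonist.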 To be noted: HEK293T RXRa-UAS-bla, beta-lactamase reporter, 18 h; 530 nm emission.
In test [10] the target is Retinoic acid receptor RXR-alpha (Homo sapiens) (UniProt P19793). Described as above.
Chain of Retinoic acid receptor RXR-alpha (Homo sapiens) (P19793 whole entry, looked up): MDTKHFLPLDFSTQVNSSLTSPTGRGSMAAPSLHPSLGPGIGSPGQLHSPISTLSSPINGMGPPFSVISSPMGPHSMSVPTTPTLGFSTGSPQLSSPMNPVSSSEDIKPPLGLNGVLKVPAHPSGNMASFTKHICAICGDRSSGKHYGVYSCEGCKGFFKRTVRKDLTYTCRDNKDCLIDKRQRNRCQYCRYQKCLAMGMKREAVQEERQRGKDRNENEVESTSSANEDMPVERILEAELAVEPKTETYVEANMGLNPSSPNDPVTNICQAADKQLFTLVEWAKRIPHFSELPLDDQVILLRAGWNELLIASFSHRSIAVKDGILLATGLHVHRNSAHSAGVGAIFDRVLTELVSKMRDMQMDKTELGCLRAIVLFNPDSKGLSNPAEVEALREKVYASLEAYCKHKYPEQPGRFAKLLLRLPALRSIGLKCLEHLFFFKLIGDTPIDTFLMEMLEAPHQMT
Test [11] has as its target Thyroid hormone receptor beta (Homo sapiens) (UniProt P10828). Nature of the test: qHTS assay for small molecule agonists of thyroid hormone receptor beta signaling (AID 588545). Summed up:
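In this cell-based screen, titrated compounds act on HEK 293 cells held in medium with 2% charcoal/dextran FBS, NEAA and pyruvate for 18 hrs at 37 C. Responses are expressed relative to T3 (10 nM) as 100% and basal DMSO as 0%.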

The nature of test [12]: qHTS assay for small molecule antagonists of retinoid X receptor alpha signaling (AID 588546; active = well fitted inhibition curve with a large enough effect in the signal ratio, with a control signal flat, not every such curve was filed as active; the % refers to the signal ratio;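 also: cells stimulated with 9-cis-retinoic acid as agonist; % is scaled to controls: 0 for no effect and ±100 for the full control effect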). The note with it: HEK293T RXRa-UAS-bla, beta-lactamase ratio, antagonist mode; measured here: W530 green channel, cytotoxicity proxy. Summed up:
(§2)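 Beta-lactamase reporter inhibition, read as CCF4 fluorescence ratio (ex 405, em 460/530 nm) after 2 h at RT. HEK293T UAS-bla cells, 2500/well, were stimulated with 9-cis-RA at 500 or 100 nM final alongside test compound for 18 h at 37 C.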

For test [13], the target named is Retinoic acid receptor RXR-alpha (Homo sapiens) (UniProt P19793). The test is described as above. To be noted: HEK293T RXRa-UAS-bla, beta-lactamase ratio, antagonist mode. Summed up:
as §2

The target in test [14] is Thyroid hormone receptor beta (Homo sapiens) (UniProt P10828). As to the kind of experiment: qHTS assay for small molecule antagonists of thyroid hormone receptor beta signaling (AID 588547; active = well fitted inhibition curve with a large enough effect in the signal ratio, with a control signal flat, not every such curve was filed as active; the % refers to the signal ratio). To be noted: TR-UAS-bla HEK293, beta-lactamase ratio, antagonist mode, 18 h. Summed up:
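TR-UAS-bla GripTite HEK293 cells in 2% charcoal/dextran FBS medium were preincubated 4 h at 37 C, given compound (0.59 nM to 92 uM) plus 0.4 nM T3 (final) for 18 h, then CCF4 for 2 h at RT; Hill fit gave IC50.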

Test [15] addresses Voltage-gated inwardly rectifying potassium channel KCNH2 (Homo sapiens) (UniProt Q12809). As to the kind of experiment: qHTS Assay for Small Molecule Inhibitors of the Human hERG Channel Activity (AID 588834; active = well fitted inhibition curve with a large enough effect;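 also: top concentration of the series differs between compounds; % is scaled to controls: 0 for no effect and ±100 for the full control effect; lower thallium flux fluorescence means stronger hERG block; nearly all actives have a fitted effect of over 50% in size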). Summed up:
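In hERG-transduced U2OS cells, dye-loaded for 1 hr at room temperature in dark, test compounds incubated 10 min at 37 °C before thallium stimulation. AC50 values derived by Hill modelling of concentration-response.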

A short description of test [16]: qHTS assay for small molecule activators of the p53 signaling pathway (AID 651743; active = well fitted activation curve with a large enough effect in the signal ratio, not every such curve was filed as active; the % refers to the signal ratio; also: series mostly up to about 92 µM; % of control where 0% means no effect). To be noted: HCT-116 p53RE-bla, beta-lactamase FRET ratio, 16 h; stronger effect = higher value. Summed up: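 Here HCT-116 cells with an integrated p53-responsive beta-lactamase gene were incubated with compounds (16 hours, 37 C) after a 5-hour plating period; beta-lactamase activity was detected as fluorescence intensity via B/G FRET substrate.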

The nature of test [17]: qHTS assay for small molecule activators of the nuclear factor-kappa B (NF-kB) signaling pathway (AID 651749; active = well fitted activation curve with a large enough effect in the signal ratio; the % refers to the signal ratio; also: series mostly up to about 77 µM; % of control where 0% means no effect). To be noted: NF-kB-bla ME-180 cells, beta-lactamase FRET ratio, 16 h; stronger effect = higher value. Summed up:
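Beta-lactamase reporter expression, controlled by NF-kB response elements in ME-180 cells, was quantified fluorometrically via FRET disruption; cells at 2,000/well had been incubated with 23 nL test compound for 16 hr.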

In test [18] the target is Peroxisome proliferator-activated receptor delta (Homo sapiens) (UniProt Q03181). As to the kind of experiment: qHTS assay for small molecule antagonists of peroxisome proliferator-activated receptor delta signaling (AID 588535).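 As to max response: cells co-treated with a PPAR-delta agonist as stimulator during compound exposure.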 The procedure, abridged:
as §1

Test [19] can be described thus: qHTS assay for small molecule agonists of the antioxidant response element (ARE) signaling pathway (AID 651741; active = well fitted activation curve with a large enough effect in the signal ratio; the % refers to the signal ratio; also: potency is read from the fitted curve at half-maximal effect; as to activation: % of control where 0% means no effect). The procedure, abridged: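 Beta-lactamase reporter expression driven by the antioxidant response element in HepG2 cells was detected by fluorescence with LiveBLAzer B/G FRET substrate (2 h, room temperature) following 16 h compound treatment at 37 C.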

Chain of Vitamin D3 receptor (Homo sapiens) (P11473 whole entry, looked up): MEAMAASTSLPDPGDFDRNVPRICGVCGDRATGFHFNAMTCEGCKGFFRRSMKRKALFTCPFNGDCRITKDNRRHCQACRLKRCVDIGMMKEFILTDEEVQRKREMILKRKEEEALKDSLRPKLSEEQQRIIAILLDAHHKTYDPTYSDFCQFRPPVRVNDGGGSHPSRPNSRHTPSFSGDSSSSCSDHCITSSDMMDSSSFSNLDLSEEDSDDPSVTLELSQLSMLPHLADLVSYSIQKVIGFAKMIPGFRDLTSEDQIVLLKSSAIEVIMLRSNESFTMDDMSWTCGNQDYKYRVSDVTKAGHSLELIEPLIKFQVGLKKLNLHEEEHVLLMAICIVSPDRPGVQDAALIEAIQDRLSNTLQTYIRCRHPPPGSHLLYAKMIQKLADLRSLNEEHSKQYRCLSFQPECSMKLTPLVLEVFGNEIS
Chain of Glucocorticoid receptor (Homo sapiens) (P04150 whole entry, looked up): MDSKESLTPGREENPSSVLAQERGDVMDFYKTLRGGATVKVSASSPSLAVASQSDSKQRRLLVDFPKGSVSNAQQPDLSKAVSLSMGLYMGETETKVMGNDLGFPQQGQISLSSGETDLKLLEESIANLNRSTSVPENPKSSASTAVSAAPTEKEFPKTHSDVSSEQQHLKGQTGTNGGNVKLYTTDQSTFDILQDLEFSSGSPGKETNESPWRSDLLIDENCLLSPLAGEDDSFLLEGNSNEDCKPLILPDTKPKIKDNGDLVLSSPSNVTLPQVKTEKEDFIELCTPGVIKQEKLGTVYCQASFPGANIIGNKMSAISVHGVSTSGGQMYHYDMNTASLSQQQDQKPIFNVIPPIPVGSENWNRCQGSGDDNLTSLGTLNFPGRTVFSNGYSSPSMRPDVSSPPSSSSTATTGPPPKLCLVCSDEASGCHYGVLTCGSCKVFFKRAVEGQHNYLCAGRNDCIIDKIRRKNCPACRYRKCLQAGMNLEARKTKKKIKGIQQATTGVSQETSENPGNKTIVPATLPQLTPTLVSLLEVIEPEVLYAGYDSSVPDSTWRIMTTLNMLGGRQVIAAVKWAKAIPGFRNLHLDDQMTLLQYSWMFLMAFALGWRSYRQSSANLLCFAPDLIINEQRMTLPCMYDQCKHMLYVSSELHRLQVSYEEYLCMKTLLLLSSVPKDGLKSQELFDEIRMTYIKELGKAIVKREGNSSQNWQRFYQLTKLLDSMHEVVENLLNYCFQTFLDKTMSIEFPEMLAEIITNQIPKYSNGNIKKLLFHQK
Chain of Bile acid receptor (Homo sapiens) (Q96RI1 whole entry, looked up): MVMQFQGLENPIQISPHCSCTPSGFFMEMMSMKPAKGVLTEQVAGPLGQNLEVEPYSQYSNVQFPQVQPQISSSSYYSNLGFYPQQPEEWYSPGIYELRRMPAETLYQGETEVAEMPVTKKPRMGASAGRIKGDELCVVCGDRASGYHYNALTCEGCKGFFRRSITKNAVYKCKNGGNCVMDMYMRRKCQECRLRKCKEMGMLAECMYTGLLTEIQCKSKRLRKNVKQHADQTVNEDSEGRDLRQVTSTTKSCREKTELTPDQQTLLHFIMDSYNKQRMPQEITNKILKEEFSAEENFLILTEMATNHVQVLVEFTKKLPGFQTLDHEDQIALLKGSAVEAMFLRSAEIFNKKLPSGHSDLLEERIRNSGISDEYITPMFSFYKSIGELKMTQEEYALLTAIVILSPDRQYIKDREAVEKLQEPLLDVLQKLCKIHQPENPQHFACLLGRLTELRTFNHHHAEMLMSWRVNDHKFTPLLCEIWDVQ
Chain of Thyroid hormone receptor beta (Homo sapiens) (P10828 whole entry, looked up): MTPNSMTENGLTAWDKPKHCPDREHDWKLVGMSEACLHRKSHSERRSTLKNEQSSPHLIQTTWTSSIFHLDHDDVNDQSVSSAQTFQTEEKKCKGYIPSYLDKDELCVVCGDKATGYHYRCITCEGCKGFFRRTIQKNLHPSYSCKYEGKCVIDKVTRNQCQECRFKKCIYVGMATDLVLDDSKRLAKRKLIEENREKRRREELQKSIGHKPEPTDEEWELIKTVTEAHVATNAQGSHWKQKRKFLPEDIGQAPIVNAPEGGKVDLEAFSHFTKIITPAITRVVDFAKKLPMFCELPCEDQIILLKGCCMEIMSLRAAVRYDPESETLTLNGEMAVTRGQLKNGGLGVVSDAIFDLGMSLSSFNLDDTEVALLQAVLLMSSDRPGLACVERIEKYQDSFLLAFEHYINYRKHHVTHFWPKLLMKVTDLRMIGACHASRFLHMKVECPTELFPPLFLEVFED
Chain of Voltage-gated inwardly rectifying potassium channel KCNH2 (Homo sapiens) (Q12809 whole entry, looked up): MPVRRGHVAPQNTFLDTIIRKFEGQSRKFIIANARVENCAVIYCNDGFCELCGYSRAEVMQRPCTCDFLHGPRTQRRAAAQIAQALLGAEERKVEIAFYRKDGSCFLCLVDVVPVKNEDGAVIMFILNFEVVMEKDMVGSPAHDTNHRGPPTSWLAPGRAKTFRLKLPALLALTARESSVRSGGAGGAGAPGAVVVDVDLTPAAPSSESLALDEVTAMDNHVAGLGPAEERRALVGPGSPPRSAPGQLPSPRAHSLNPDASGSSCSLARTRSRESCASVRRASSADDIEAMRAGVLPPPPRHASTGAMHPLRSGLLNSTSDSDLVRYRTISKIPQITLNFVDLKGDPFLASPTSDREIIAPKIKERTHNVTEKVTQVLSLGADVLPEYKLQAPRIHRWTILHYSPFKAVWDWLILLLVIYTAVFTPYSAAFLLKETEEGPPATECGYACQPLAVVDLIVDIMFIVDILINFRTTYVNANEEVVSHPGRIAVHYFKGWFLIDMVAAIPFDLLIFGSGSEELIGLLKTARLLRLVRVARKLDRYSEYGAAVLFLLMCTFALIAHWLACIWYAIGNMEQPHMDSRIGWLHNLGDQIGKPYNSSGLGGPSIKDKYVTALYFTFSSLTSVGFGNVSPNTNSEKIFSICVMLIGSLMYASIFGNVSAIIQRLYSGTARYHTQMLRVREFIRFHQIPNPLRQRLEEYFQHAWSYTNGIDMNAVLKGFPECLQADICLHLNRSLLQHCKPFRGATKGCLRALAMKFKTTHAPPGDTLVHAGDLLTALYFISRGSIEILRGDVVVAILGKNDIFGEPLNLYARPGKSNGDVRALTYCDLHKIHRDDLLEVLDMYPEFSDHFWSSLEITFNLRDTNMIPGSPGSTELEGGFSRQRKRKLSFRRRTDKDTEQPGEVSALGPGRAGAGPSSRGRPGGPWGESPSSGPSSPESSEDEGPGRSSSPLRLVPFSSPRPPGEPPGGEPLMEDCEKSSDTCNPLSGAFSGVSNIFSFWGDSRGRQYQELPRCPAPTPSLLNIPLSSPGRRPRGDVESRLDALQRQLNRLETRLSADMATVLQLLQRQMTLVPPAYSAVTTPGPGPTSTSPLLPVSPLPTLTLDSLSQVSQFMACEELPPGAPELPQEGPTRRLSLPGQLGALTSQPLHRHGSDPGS
Chain of Peroxisome proliferator-activated receptor gamma (Homo sapiens) (P37231 whole entry, looked up): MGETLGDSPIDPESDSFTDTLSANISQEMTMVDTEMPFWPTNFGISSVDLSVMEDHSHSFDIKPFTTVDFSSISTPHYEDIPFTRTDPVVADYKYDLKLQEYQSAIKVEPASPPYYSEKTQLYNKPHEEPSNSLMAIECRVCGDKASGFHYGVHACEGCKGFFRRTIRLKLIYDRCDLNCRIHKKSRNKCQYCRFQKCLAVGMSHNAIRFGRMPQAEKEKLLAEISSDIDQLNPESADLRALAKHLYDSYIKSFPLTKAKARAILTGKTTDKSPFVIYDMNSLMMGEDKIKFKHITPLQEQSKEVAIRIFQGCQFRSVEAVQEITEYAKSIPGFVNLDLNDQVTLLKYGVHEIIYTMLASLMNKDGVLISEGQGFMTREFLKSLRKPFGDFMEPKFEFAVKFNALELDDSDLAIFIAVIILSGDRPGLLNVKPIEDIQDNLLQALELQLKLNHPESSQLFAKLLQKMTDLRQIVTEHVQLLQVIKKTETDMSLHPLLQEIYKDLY
Chain of Peroxisome proliferator-activated receptor delta (Homo sapiens) (Q03181 whole entry, looked up): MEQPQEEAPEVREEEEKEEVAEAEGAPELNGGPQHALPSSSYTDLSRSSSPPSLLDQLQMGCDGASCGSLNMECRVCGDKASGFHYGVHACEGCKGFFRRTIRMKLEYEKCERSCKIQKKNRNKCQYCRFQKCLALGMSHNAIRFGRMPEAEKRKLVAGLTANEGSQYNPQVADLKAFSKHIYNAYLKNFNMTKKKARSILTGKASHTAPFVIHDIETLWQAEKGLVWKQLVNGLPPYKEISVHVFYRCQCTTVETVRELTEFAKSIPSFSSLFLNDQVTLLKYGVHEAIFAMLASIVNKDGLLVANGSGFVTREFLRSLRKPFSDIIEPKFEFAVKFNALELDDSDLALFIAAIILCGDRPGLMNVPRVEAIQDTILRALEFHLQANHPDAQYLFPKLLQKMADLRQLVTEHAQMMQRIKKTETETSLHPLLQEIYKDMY

Turning to `Cc1ccc(Cl)cc1N`, the compound was called inactive in test [1], in test [3], in test [5], in test [6], in test [7] and in test [8]. The result in [10] and in [11] was inactive. Further, the activation in test [2] is -7.53% (inactive); in test [16], 0.545% (inactive); in [17], 0.369% (inactive). Further, the max response in test [4] was -18.2%; in test [9], 3.01%; in [12], -7.87%; in test [13] it was 0.248% (inactive). Moreover, the activity change % (negative = inhibition) in [14] was -4.43% (inactive). Besides, in test [15], the Potency entry is “inactive”.

For `Nc1cccc2c(=O)[nH][nH]c(=O)c12`, the compound was called inactive in test [1], in test [3], in test [5], in test [6], in test [10] and in test [11]. Besides, the activation was 0.411% (inactive) in test [2], -2.14% (inactive) in [16] and 0.176% (inactive) in test [17]. Moreover, the max response in test [4] is -7.57%; in test [9], -4.82%; in test [12] it was -2.09%; in [13], 12.7% (inactive). The activity change % (negative = inhibition) in test [14] is -3.76% (inactive). Besides, the Potency result in test [15] was “inactive”.

On to `CC(=O)OC(C)C`, for which the result in [1], in [3], in test [5], in test [7], in test [8] and in [10] was inactive. Also, the call in test [11] was inactive. Further, the activation was 0.131% (inactive) in test [2] and -0.528% (inactive) in test [16]. The max response in test [4] was -28.9%; in [9], 0.6%; in [12], 7.8%. Besides, the Potency result in test [18], in test [15] and in test [19] was “inactive” in each case. In test [14], the activity change % (negative = inhibition) was 7.16% (inactive).

Turning to `C=C(C)C(=O)OCCCCCCCCCC`, the compound was classed as inactive in test [1], in test [3], in [5], in [6], in test [7] and in test [8]. Also, the outcome in test [10] and in test [11] was inactive. Also, the activation in test [2] was 8.77% (inactive). Further, the max response in [9] is -10.3%; in test [12] it was -7.57%; in test [13] it was -3.36% (inactive). Also, the activity change % (negative = inhibition) in [14] is 12.3% (inactive).

Take `CC(=O)Nc1ccc(N)cc1`: the compound was classed as inactive in [1], in [3], in [5], in test [6], in test [7] and in test [8]. Further, the outcome in [10] was inactive. In addition, the activation is 1.17% (inactive) in [2], 0.791% (inactive) in [16] and -0.653% (inactive) in [17]. Further, the max response in test [9] was -9.56%; in test [12], 6.27%; in test [13] it was 0.952% (inactive). The Potency entry in test [15] is “inactive”.

With `Oc1cccc(Nc2ccccc2)c1`, the call in [1], in test [3], in test [5], in [10] and in test [11] was inactive. Also, the activation was -7.34% (inactive) in [2] and 0.49% (inactive) in test [17]. Also, the max response in [9] is -0.0784%. Further, in test [15], the Potency result is “inactive”. In [19], the Potency was 42.2 µM (active).

Consider `CCCCC=O`, for which the call in test [1], in test [3], in test [7], in test [8], in test [10] and in test [11] was inactive. Besides, the activation in [2] was -0.364% (inactive); in test [17], 0.166% (inactive). The max response in test [9] is -7.77%; in [12] it was -1.56%; in [13], -1.19% (inactive). Besides, the activity change % (negative = inhibition) in test [14] was -3.59% (inactive). In addition, the Potency entry in test [15] is “inactive”.

`Cc1ccc2oc(=O)ccc2c1`: the outcome in test [1], in test [3], in [5], in test [6], in [7] and in [8] was inactive. For the same compound, in [11], the compound was called inactive. Besides, the activation in test [2] is -1.61% (inactive); in test [17], -0.483% (inactive) and -1.78% (inactive). The max response in [4] was 1.44% and 30.5%; in [9], 0.296% and 3.97%; in test [12] it was -0.906%; in test [13], -15.9% (inactive). For the same compound, the activity change % (negative = inhibition) in [14] was -13% (inactive) and 13.3% (inactive). Besides, the Potency entry in test [15] was “inactive”. Besides, the Potency in test [19] is 8.63 µM (active).
